Each structure is given as a SMILES string. Among all 39,000 compounds or so, about 1,500 (3.8%) were called active. This excerpt belongs to a sample that is enriched for actives.

This experiment deals with HSkMC (human skeletal muscle cells). Briefly: cytotoxicity call (relative viability < 0.9). The settings on record: 10 µM.
For the compound `C[C@@H]1CN([C@@H](C)CO)C(=O)c2cc(NS(=O)(=O)c3ccc(F)cc3)ccc2O[C@H]1CN(C)Cc1ccc(-c2ccccc2)cc1`, the cytotoxicity call was “inactive”.

Turning to `C[C@@H](Oc1cc(-n2cnc3ccc(CN4CCN(C)CC4)cc32)sc1C(N)=O)c1ccccc1C(F)(F)F`, the cytotoxicity call is “active”.

As for `COc1ccc2c3c([nH]c2c1)[C@H](CO)N(C[C@]13CCN(CC1)Cc1ccc(cc1)F)C(=O)Nc1ccc(cc1)F`, the cytotoxicity call was “inactive”.

As for `COc1ccc(S(=O)(=O)Nc2cccc3c2O[C@@H](CN(C)C(=O)Nc2c(C)noc2C)[C@@H](C)CN([C@H](C)CO)C3=O)cc1`, the cytotoxicity call is “inactive”.

Consider `COc1ccc(S(=O)(=O)N(C)C[C@@H]2Oc3c(NS(=O)(=O)c4cn(C)cn4)cccc3C(=O)N([C@@H](C)CO)C[C@@H]2C)cc1`, for which the cytotoxicity call is “inactive”.

As to `Cc1noc(C)c1S(=O)(=O)Nc1ccc2c(c1)CC(=O)N([C@H](C)CO)C[C@H](C)[C@@H](CN(C)S(=O)(=O)c1cn(C)cn1)O2`, the cytotoxicity call was “inactive”.

Turning to `C[C@H]1CN([C@@H](C)CO)C(=O)c2cccc(NC(=O)Nc3cccc4ccccc34)c2O[C@H]1CN(C)C(=O)Nc1ccccc1`, the cytotoxicity call was “inactive”.

As to `C[C@H]1CCCCO[C@@H](CN(C)Cc2ccc3c(c2)OCO3)[C@@H](C)CN([C@@H](C)CO)C(=O)c2cc(NC(=O)Nc3ccc(C(F)(F)F)cc3)ccc2O1`, the cytotoxicity call was “active”.

In the case of `CC(=O)OCC(=O)C1(O)CCC2C3CCC4CC(O)CCC4(C)C3C(=O)CC21C` (centres undefined), the cytotoxicity call is “inactive”.

For `C[C@@H]1CCCCO[C@@H](CN(C)C(=O)Nc2ccccc2)[C@@H](C)CN([C@H](C)CO)C(=O)c2cc(NC(=O)Nc3ccc4c(c3)OCO4)ccc2O1`, the cytotoxicity call was “inactive”.

Take `COc1cc(C=CC(=O)N2CCC=CC2=O)cc(OC)c1OC`: the cytotoxicity call was “active”.

As for `COc1ccc(NC(=O)Nc2ccc3c(c2)CC(=O)N([C@H](C)CO)C[C@H](C)[C@@H](CN(C)Cc2ccc(-c4ccccc4)cc2)O3)cc1`, the cytotoxicity call is “active”.

Regarding `C[C@@H]1CN([C@@H](C)CO)C(=O)Cc2cc(NC(=O)Nc3ccc4c(c3)OCO4)ccc2O[C@@H]1CN(C)Cc1ccc(C(F)(F)F)cc1`, the cytotoxicity call was “inactive”.

For the compound `C[C@@H]1CN([C@H](C)CO)C(=O)Cc2cc(NS(=O)(=O)c3ccc(Cl)cc3)ccc2O[C@H]1CN(C)Cc1ccc(Oc2ccccc2)cc1`, the cytotoxicity call was “active”.

`O=C(/C=C/c1ccc(O)c(O)c1)O[C@]1(C(=O)O)C[C@@H](O)[C@H](O)[C@H](O)C1`: the cytotoxicity call was “inactive”.

On to `C[C@H]1CCCCO[C@H](CN(C)Cc2ccc(C(F)(F)F)cc2)[C@@H](C)CN([C@@H](C)CO)C(=O)c2cc(NC(=O)Cc3ccccc3)ccc2O1`, for which the cytotoxicity call was “inactive”.

As to `C[C@@H]1CN([C@H](C)CO)C(=O)c2cc(NC(=O)Nc3ccc(C(F)(F)F)cc3)ccc2O[C@@H](C)CCCCO[C@H]1CN(C)Cc1ccccc1`, the cytotoxicity call was “active”.

As to `COc1ccc(CN(C)C[C@@H]2Oc3ccc(NC(=O)CCN4CCOCC4)cc3CC(=O)N([C@@H](C)CO)C[C@@H]2C)cc1`, the cytotoxicity call was “inactive”.

`C[C@H](CO)N1C[C@H](C)[C@@H](CN(C)Cc2ccc(-c3ccccc3)cc2)Oc2c(NC(=O)c3nc4ccccc4s3)cccc2C1=O`: the cytotoxicity call is “inactive”.

With `CC(C)CC#Cc1ccc2c(c1)O[C@@H](CN(C)S(=O)(=O)c1ccc(F)cc1)[C@@H](C)CN([C@@H](C)CO)S2(=O)=O`, the cytotoxicity call is “inactive”.

For `Nc1ccccc1C(=O)N1CCOCC1`, the cytotoxicity call is “inactive”.

Consider `COc1c(O)cc(O)cc1O`, for which the cytotoxicity call was “inactive”.

Take `C=CCOC(=O)[C@@H]1[C@@H]2C=C[C@]3(O2)[C@H](C(=O)N(CC=C)Cc2ccccc2)N(c2cccc(Cl)c2CO)C(=O)[C@@H]13`: the cytotoxicity call is “inactive”.

With `C[C@H]1CN([C@@H](C)CO)C(=O)c2cccc(NC(=O)Nc3ccc(F)cc3)c2O[C@H]1CN(C)Cc1ccc(-c2ccccc2)cc1`, the cytotoxicity call is “inactive”.

As for `Cn1cnc(S(=O)(=O)N2C[C@@H](O)COC[C@H]3O[C@H](CC(=O)N4CCN(c5ccccc5)CC4)CC[C@@H]32)c1`, the cytotoxicity call was “inactive”.

In the case of `CC(C)NC(=O)N(C)C[C@H]1Oc2c(NC(=O)C3CCOCC3)cccc2C(=O)N([C@@H](C)CO)C[C@H]1C`, the cytotoxicity call was “inactive”.

On to `O=C(CN1C(=O)c2cccc3cccc(c23)C1=O)N1CCN(CCN2C(=O)[C@@H]3[C@@H](C2=O)[C@@H]2C=C[C@@H]3C2)CC1`, for which the cytotoxicity call was “inactive”.

As to `Cc1noc(C)c1NC(=O)Nc1ccc2c(c1)C(=O)N([C@H](C)CO)C[C@@H](C)[C@@H](CN(C)Cc1ccc(Cl)c(Cl)c1)OCCCC[C@H](C)O2`, the cytotoxicity call was “active”.

For the compound `C[C@H](CO)N1C[C@H](C)[C@@H](CN(C)C(=O)C2CCCCC2)Oc2cc(C#C[C@@H](C)O)ccc2S1(=O)=O`, the cytotoxicity call was “inactive”.

On to `CC1(C)CC(=O)c2c(C(F)(F)F)nn(-c3ccc(C(N)=O)c(N[C@H]4CC[C@H](OC(=O)CN)CC4)c3)c2C1`, for which the cytotoxicity call was “active”.

For the compound `C[C@@H]1CN([C@H](C)CO)C(=O)CCCn2cc(nn2)CO[C@H]1CN(C)C(=O)Nc1ccc(C(F)(F)F)cc1`, the cytotoxicity call is “inactive”.

Take `Nc1ccc(/C=C/C(=O)NCc2cc3cc(-c4ccc(C(=O)N5CCC(F)(F)CC5)cc4)cc(-c4ccc(F)cc4)c3o2)cn1`: the cytotoxicity call is “active”.

Consider `CC(C)C(N)C(=O)O` (centres undefined), for which the cytotoxicity call was “inactive”.

Regarding `O=C(C[C@@H]1C[C@@H]2c3cc(NS(=O)(=O)c4ccc(F)cc4)ccc3O[C@@H]2[C@H](CO)O1)NCCN1CCCCC1`, the cytotoxicity call is “inactive”.

For the compound `C=C(NC(=O)C(=C)NC(=O)c1csc(C2=NC3c4csc(n4)C4NC(=O)c5csc(n5)C(C(C)(O)C(C)O)NC(=O)C5CSC(=N5)C(=CC)NC(=O)C(C(C)O)NC(=O)c5csc(n5)C3(CC2)NC(=O)C(C)NC(=O)C(=C)NC(=O)C(C)NC(=O)C(C(C)CC)NC2C=Cc3c(C(C)O)cc(nc3C2O)C(=O)OC4C)n1)C(N)=O` (centres undefined), the cytotoxicity call was “inactive”.

`CC(C)NC(=O)N(C)C[C@@H]1Oc2ccc(NS(=O)(=O)c3cn(C)cn3)cc2CC(=O)N([C@H](C)CO)C[C@@H]1C`: the cytotoxicity call was “inactive”.

Regarding `C[C@@H]1CN([C@H](C)CO)C(=O)Cc2cc(NC(=O)Nc3ccccc3)ccc2O[C@H]1CN(C)Cc1ccc(Oc2ccccc2)cc1`, the cytotoxicity call was “inactive”.

Regarding `O=C1O[C@@H](c2ccccc2)[C@@H](c2ccccc2)N2[C@@H](c3ccc(OCCO)cc3)[C@]3(C(=O)Nc4ccccc43)[C@@H](C(=O)N3CCCCCCC3)[C@H]12`, the cytotoxicity call is “inactive”.

Regarding `Cc1noc(C)c1S(=O)(=O)Nc1ccc2c(c1)C(=O)N([C@H](C)CO)C[C@H](C)[C@H](CN(C)C(=O)Nc1ccc(C(F)(F)F)cc1)OCCCC[C@H](C)O2`, the cytotoxicity call is “active”.

As for `Cc1noc(C)c1S(=O)(=O)Nc1ccc2c(c1)CC(=O)N([C@@H](C)CO)C[C@@H](C)[C@H](CN(C)S(=O)(=O)c1ccccc1)O2`, the cytotoxicity call was “inactive”.

Turning to `C[C@@H]1CN([C@@H](C)CO)C(=O)c2cccc(NC(=O)Nc3ccccc3)c2O[C@@H]1CN(C)Cc1ccc(C(F)(F)F)cc1`, the cytotoxicity call is “inactive”.

As to `Cc1cc(C(=O)Nc2cccc3c2O[C@H](CN(C)S(=O)(=O)c2ccc(F)cc2)[C@H](C)CN([C@H](C)CO)C3=O)n(C)n1`, the cytotoxicity call was “inactive”.

As for `C[C@H]1CN([C@@H](C)CO)C(=O)c2cc(NC(=O)C3CCCCC3)ccc2O[C@@H]1CN(C)Cc1ccc(Cl)c(Cl)c1`, the cytotoxicity call is “inactive”.

In the case of `COCCNC(=O)C[C@H]1CC[C@@H]2[C@@H](COc3ccc(NS(=O)(=O)c4ccc(Cl)cc4)cc3C(=O)N2C)O1`, the cytotoxicity call was “inactive”.

With `C[C@H](CO)N1C[C@H](C)[C@H](CN(C)C(=O)Nc2ccc(F)cc2)OCCCC[C@H](C)Oc2ccc(NS(=O)(=O)c3ccccc3)cc2C1=O`, the cytotoxicity call was “inactive”.

With `C[C@@H]1CN([C@H](C)CO)C(=O)c2cc(NS(=O)(=O)c3cccs3)ccc2O[C@@H](C)CCCCO[C@@H]1CN(C)C(=O)c1ccccc1`, the cytotoxicity call was “inactive”.

As for `CCc1oc2ccccc2c1C(=O)c1cc(Br)c(O)c(Br)c1`, the cytotoxicity call was “inactive”.

As for `C[C@@H]1CN([C@H](C)CO)C(=O)Cc2cc(NC(=O)Cc3ccccc3)ccc2O[C@@H]1CN(C)Cc1ccc(C(F)(F)F)cc1`, the cytotoxicity call is “inactive”.

Regarding `C=CCC[C@@H](Cc1ccc(F)cc1)C(=O)OC[C@H](Cc1c[nH]c2ccccc12)NC(=O)[C@@H](CC=C)CC(=O)N(CCO)Cc1ccccc1`, the cytotoxicity call is “inactive”.

Turning to `COc1cc2c(cc1OC)-c1c(oc3c4c(ccc3c1=O)OC(C)(C)C=C4)CO2`, the cytotoxicity call was “inactive”.

Turning to `Cc1cc(C(=O)Nc2cccc3c2O[C@@H](CN(C)Cc2ccc(C(=O)O)cc2)[C@@H](C)CN([C@@H](C)CO)C3=O)n(C)n1`, the cytotoxicity call was “inactive”.

As for `O=C(C[C@H]1C=C[C@H](NS(=O)(=O)c2ccc(F)cc2)[C@@H](CO)O1)NCCN1CCCCC1`, the cytotoxicity call was “inactive”.

Turning to `C[C@H](CO)N1C[C@H](C)[C@@H](CN(C)Cc2ccc(Cl)c(Cl)c2)Oc2ccc(NS(=O)(=O)c3ccc(F)cc3)cc2CC1=O`, the cytotoxicity call was “inactive”.

Regarding `C=CCN1C(=O)[C@@]2(O[C@@H](CCn3cc([C@H](O)c4ccccc4)nn3)[C@H]([Si](C)(C)c3ccc(OC)cc3)[C@H]2C)c2cc(N3C(=O)c4cccc5cccc3c45)ccc21`, the cytotoxicity call was “inactive”.

For the compound `O=C(C[C@@H]1CC=CCC[C@@H](Cc2ccc(F)cc2)C(=O)OC[C@H](Cc2ccccc2)NC1=O)NCCO`, the cytotoxicity call is “inactive”.

As to `CC1(C)C(=O)C=CC2(C)C1CC(=O)C1(C)C2CCC2(C)C(c3ccoc3)OC(=O)C3OC321` (centres undefined), the cytotoxicity call is “inactive”.

For `C[C@H](CO)N1C[C@H](C)[C@H](CN(C)CC2CCCCC2)OCCCC[C@H](C)Oc2ccc(NS(=O)(=O)c3ccc(Cl)cc3)cc2C1=O`, the cytotoxicity call is “inactive”.

Turning to `CC1=Nc2ccccc2NC(C)(C)C1`, the cytotoxicity call was “inactive”.

Regarding `CCN(CC)CCOc1ccc2c(c1)C(=O)c1cc(OCCN(CC)CC)ccc1-2`, the cytotoxicity call was “inactive”.

The values are drawn from the antibiotic and cytotoxicity screens of Wong et al. (2023).
